# High-throughput results (PubChem BioAssay)
# Only some compounds are listed: those with a hit (about 19% of all), similar ones and a draw of the others.
# IL1B secr inh: inflammasome signaling inhibition, IL-1 beta readout; THP-1 LPS/ATP IL-1B secretion, AlphaLISA, 16 h; active compounds read low; activity change, % at 57.5 µM; 360,000 tested, 4.7% active; in the data active = activity change below about -50%; inconclusive = mostly about -30% to -49%; also: % is scaled to controls: 0 for no effect and ±100 for the full control effect
#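 Secreted IL-1B measured by AlphaLISA bead assay after 16 h compound exposure of THP-1 cells; compounds (final up to 57.5 uM) added 1 h before LPS (250 ng/mL) and ATP (1.25 mM) stimulation; lower signal means less secretion.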
# HepG2 tox: kills HepG2 cells in TGF-b inhibitor counter-screen. HepG2 CAGA-GFP viability, ATP luminescence, 18 h. Potency, µM (titrated, usually from 46.1 µM), without a hit: top-dose activity change, negative = cytotoxicity, usual class: cytotoxic. 410,000 tested, 0.76% active. AID 588856; also: potency is read from the fitted curve at half-maximal effect
#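 CellTiter-Glo luminescence gave cytotoxicity after 18 hours at 37 degrees C. The cells were HepG2 CAGA-GFP in 1% FBS DMEM, stimulated with 500 pg/mL TGF-beta after compound addition. %Activity was normalised to no-cell wells (complete cell-killing) and DMSO (no toxicity), and curves were fitted and classified.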
# TGFb inhibitor: inhibitors of TGF-b signaling. Potency, µM (titrated, usually from 46.1 µM), without a hit: at the highest dose activity, negative = inhibition, hits mostly inhibitors. 410,000 tested, 1.2% active. HepG2 CAGA-GFP TGF-b/SMAD3 reporter, GFP fluorescence, 18 h; TGF-beta stimulated, 500 pg/mL final; also: potency is read from the fitted curve at half-maximal effect; % is scaled to controls: 0 for no effect and ±100 for the full control effect; nearly all actives have a fitted effect of over 65% in size
#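 HEPG2 CAGA-GFP reporter cells (1000/well, DMEM with 1% FBS) received compounds, then recombinant TGF-beta at 500 pg/mL final for 18 hours at 37 degrees C. Per-cell GFP summed per well was normalised to unstimulated and stimulated DMSO controls before curve fitting.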
# DT40 TDP1 CPT: growth inhibition of DT40 Tdp1-/-;hTDP1 cells with camptothecin (screen for TDP1 inhibitors) | chicken DT40 Tdp1-/-;hTDP1 cells + 20 nM CPT, ATP luminescence, 48 h | 420,000 tested, 12% active | Potency, µM (doses to about 46.2 µM), without a hit: at the top dose activity change, negative = growth inhibition, hits mostly inhibitors; also: potency is read from the fitted curve at half-maximal effect; % is scaled to controls: 0 for no effect and ±100 for the full control effect; nearly all actives have a fitted effect of over 55% in size
#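 Cell growth measured by CellTiter-Glo luminescence after a minimum 48 h, 37 C compound exposure with 20 nM CPT in Tdp1-knockout DT40 cells stably expressing hTDP1, seeded 400/well; qHTS titration format.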
# DT40 TDP1 no CPT: qHTS for Inhibitors of human tyrosyl-DNA phosphodiesterase 1 (TDP1): qHTS in cells in absence of CPT; DT40 Tdp1-/- hTDP1 cells, no CPT, ATP luminescence, 48 h; Potency, µM (top dose mostly 46.2 µM), inactives show top-dose activity change, negative = growth inhibition, actives largely listed as inhibitors; 420,000 tested, 15% active; also: potency is read from the fitted curve at half-maximal effect; % is scaled to controls: 0 for no effect and ±100 for the full control effect; nearly all actives have a fitted effect of over 55% in size
#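 DT40 Tdp1-/-;hTDP1 cells, no CPT (DMSO vehicle only), 400 cells/well; compounds pin-transferred; ≥48 hr, 37 °C; CellTiter-Glo 30 min RT dark, luminescence read.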
# TDP1 inh: blocks human tyrosyl-DNA phosphodiesterase 1. recombinant TDP1, AlphaScreen DNA substrate cleavage. Potency, µM (doses to about 130 µM), without a hit: at the top dose activity change, negative = inhibition, usual class: inhibitors. 350,000 tested, 0.28% active; also: potency is read from the fitted curve at half-maximal effect; % is scaled to controls: 0 for no effect and ±100 for the full control effect; nearly all actives have a fitted effect of over 40% in size
# Target sequence (Q9NUW8 whole entry, looked up): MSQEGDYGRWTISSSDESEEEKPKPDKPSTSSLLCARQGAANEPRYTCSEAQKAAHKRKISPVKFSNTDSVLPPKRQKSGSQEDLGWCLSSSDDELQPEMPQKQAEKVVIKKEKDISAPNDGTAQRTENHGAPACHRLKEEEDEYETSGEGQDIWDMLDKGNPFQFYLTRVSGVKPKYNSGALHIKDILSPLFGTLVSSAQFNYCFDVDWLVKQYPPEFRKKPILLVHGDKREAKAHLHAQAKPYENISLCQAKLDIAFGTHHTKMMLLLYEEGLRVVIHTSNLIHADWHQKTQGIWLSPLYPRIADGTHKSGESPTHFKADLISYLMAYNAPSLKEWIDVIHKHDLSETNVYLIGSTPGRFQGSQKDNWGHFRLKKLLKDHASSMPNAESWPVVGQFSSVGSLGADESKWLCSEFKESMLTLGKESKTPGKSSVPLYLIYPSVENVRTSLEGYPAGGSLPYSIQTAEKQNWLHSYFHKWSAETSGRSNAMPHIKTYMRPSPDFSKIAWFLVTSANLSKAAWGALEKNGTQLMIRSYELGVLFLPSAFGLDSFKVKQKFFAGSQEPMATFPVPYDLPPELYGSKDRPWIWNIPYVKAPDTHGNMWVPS
#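 Recombinant E. coli-expressed Tdp1 (1 nM) preincubated with compound 15 min at RT, then 5'-biotin/3'-phosphotyrosine-FITC DNA substrate (15 nM) added for 5 min. AlphaScreen beads (10 ug/ml) added, 10 min RT; tyrosine-FITC cleavage read as signal loss.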
# * = called active by the depositor; i = inactive; ? = inconclusive; . = no result shown; [ ] = remark or other dose. Unless noted, calls follow the shape of the dose curve; as a rule, active = well fitted curve in the direction sought with a large enough effect; inconclusive = small, poorly fitted or top-dose-only effect, or another doubt; inactive = no such curve, though single readings can be large; an effect the other way counts as inactive or inconclusive.
SMILES,IL1B secr inh,HepG2 tox,TGFb inhibitor,DT40 TDP1 CPT,DT40 TDP1 no CPT,TDP1 inh
COC(=O)c1c(NC(=O)CC2SC(N)=NC2=O)sc2c1CCC(C)C2 (centres undefined),?,14%,35%,-8%,?,3%
COc1ccc(CNC(=O)CN(Cc2ccccc2)S(=O)(=O)c2ccc(Cl)cc2)cc1,-16,0%,?,?,18µM*,-6%
Cc1ccc(S(=O)(=O)N/N=C/c2cccc(OC3CSC3)c2)cc1,30,-10%,-21%,?,?,5%
COc1ccc(-c2cc(C(=O)N3CCN(c4ncccn4)CC3)c3ccccc3n2)c(OC)c1,7,-1%,-2%,?,23µM*,6%
COc1ccccc1CNS(=O)(=O)c1ccc(N2CCCCS2(=O)=O)cc1,.,-10%,-22%,?,23µM*,6%
CCCn1c(COc2cccc(C)c2)nc2ccccc21,.,-21%,-19%,?,21µM*,3%
CCc1ccccc1NNC(=O)c1snnc1C,.,-15%,?,-3%,?,10%
Oc1ccccc1/C=N/Nc1ncc(Br)cn1,15,-36%,?,9.2µM*,7.3µM*,3%
O=c1c2cc3c(cc2n(Cc2ccc(Cl)cc2)c(=O)n1Cc1nc(-c2ccccc2)no1)OCO3,.,-7%,-1%,-7%,1%,6%
Cc1ccc(S(=O)(=O)Nc2cccc3c2O[C@H](CN(C)Cc2ccccc2)[C@@H](C)CN([C@H](C)CO)C3=O)cc1,-7,0%,-9%,?,16µM*,1%
C#CCN(C[C@H]1[C@H](OC(=O)NCc2ccc(OC)c(OC)c2)[C@H](OC(=O)NCc2ccc(OC)c(OC)c2)C[C@@H](C(=O)OC)[C@H]1C(=O)OC)S(=O)(=O)c1ccc(C)cc1,-14,3%,8%,21µM*,13µM*,.
O=C(CSc1nc2c([nH]c3ccccc32)c(=O)n1-c1ccc(Cl)cc1)N1CCOCC1,.,0%,4%,5%,1%,2%
Cc1cc(C)cc(Nc2nc3ccccc3c(=O)[nH]2)c1,-5,-30%,?,-30%,?,5%
Cc1cc(F)ccc1NC(=O)C(c1ccccc1)N1Cc2ccccc2C1=O (centres undefined),.,-15%,-22%,3%,-12%,2%
COc1ccccc1Oc1ccc2c(c1)C(=O)N(CC1CCCO1)C2=O (centres undefined),-6,2%,?,1%,?,-5%
CCc1ccccc1NC(=O)C(CC)Sc1ncnc2c1sc1ccccc12 (centres undefined),.,4%,-1%,?,?,8%
COCCn1c(C)cc(C2=NNC(=NC3CC3)SC2)c1C,-3,10µM*,8%,?,?,5%
Cc1ccc(NC(=O)c2sc3nc(CCl)[nH]c(=O)c3c2C)c(C)c1,-87*,-1%,0%,15µM*,15µM*,0%
O=C(c1ccc(-c2ccc([N+](=O)[O-])cc2)o1)N1CCN(S(=O)(=O)c2cccs2)CC1,-7,-13%,?,16µM*,3.7µM*,-12%
COc1ccc(NC(=O)C(NS(=O)(=O)c2cccs2)C(C)C)cc1Cl (centres undefined),-13,-12%,0%,-3%,?,-16%
CC(C)c1ccc(NC(=O)Nc2nc(C(N)C(C)C)cs2)cc1 (centres undefined),-63*,-101%,?,15µM*,16µM*,.
O=C(CCc1nnc(Cc2ccc(-c3ccccc3)cc2)o1)NCCc1cccnc1,0,-32%,-27%,?,18µM*,5%
CCCCc1ncc(/C=C(\Cc2cccs2)C(=O)O)n1Cc1ccc(C(=O)O)cc1,.,.,.,-20%,-8%,2%
